Source: PubChem BioAssay (NCATS)
Results filed as inconclusive are left out. A call without a number means that no potency is given here. Unmarked numbers belong to inactive results. Activity calls are given as the source filed them. Calls follow the shape of the dose curve; as a rule, active = well fitted cell-killing curve with a large enough effect; inconclusive = small, poorly fitted or top-dose-only effect, or effect the other way; inactive = no such curve, though single readings can be large or run the other way.

Legend:
[1] = Viability qHTS for spleen associated tyrosine kinase inhibitor (SYKi) naive MV4-11 cells (AID 1963823); also: nearly all actives have a fitted effect of over 40% in size
How it was run: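 Cells: MV4-11, SYK inhibitor naive, 500 per well. Treatment: library compounds, 72 hr, 37 C, 5% CO2. Read-out: CellTiter-Glo luminescence after 10 min RT.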

[2] = Viability qHTS for spleen associated tyrosine kinase inhibitor (SYKi) drug resistant MV4-11 cells (AID 1963824); also: nearly all actives have a fitted effect of over 35% in size
How it was run: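 SYK-inhibitor-resistant MV4-11 AML cells were seeded at 500 per well onto compound and cultured 72 hours (37 °C, 5% CO2). CellTiter-Glo was then added, and after 10 min at room temperature, luminescence gave viability.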
Potency is read from the fitted curve at half-maximal effect.

Q: Which results are given for `COc1c(Nc2ncc(Cl)c(N[C@H]3[C@@H](C(N)=O)[C@@H]4C=C[C@H]3C4)n2)ccc2c1CC[C@@H](N1CCOCC1)CC2`?
A: Potency [1]: 231 nM (active); Potency [2]: 291 nM (active)

Q: Which results are given for `C=C(C)C1CCC2(C(=O)O)CCC3(C(=O)O)C(CCC4C5(C)CCC(O)C(C)(C(=O)O)C5CCC43C)C12` (stereo not given)?
A: Potency [1]: inactive; Potency [2]: inactive

Q: Which Potency [1] does the source give for `COC1=CC(=O)O[C@@H](CCc2ccccc2)[C@@H]1O` here?
A: Its Potency is “inactive”.

Q: And the Potency [2]?
A: Its Potency is “inactive”.

Q: Which Potency [1] does the source give for `C[C@@]12C[C@]3(O)O[C@H](O1)[C@]1(COC(=O)c4ccccc4)[C@H]3C[C@@]12O[C@@H]1O[C@H](CO)[C@@H](O)[C@H](O)[C@H]1O` here?
A: The Potency was “inactive”.

Q: And the Potency [2]?
A: The Potency was “inactive”.

Q: Which results are given for `CC(=O)OC1C=C(C(=O)O)C2(CO)CCC(C)C(C)(CCc3ccoc3)C2C1` (stereo not given)?
A: Potency [1]: inactive; Potency [2]: inactive

Q: What does the source list for `CN(C)CCCn1cc(C2=C(c3c[nH]c4ccccc34)C(=O)NC2=O)c2ccccc21`?
A: Potency [1]: 73.1 nM (active); Potency [2]: 116 nM (active)

Q: Which Potency [1] does the source give for `Cc1c(-c2ccnc(Nc3cc(Br)cc(C(F)(F)F)c3)n2)sc(=O)n1C` here?
A: The Potency was “inactive”.

Q: What about the Potency [2] of the same molecule?
A: Its Potency is “inactive”.

Q: For `CC(=O)O[C@H]1[C@H](OC(=O)C(C)C)[C@]2(C)OC3(CC[C@]2(C)[C@H]2CCC[C@]4(CO4)[C@]12C)COC(=O)C3` (stereo not given in full), which Potency [1] is on record?
A: The Potency was “inactive”.

Q: And the Potency [2]?
A: The Potency was “inactive”.

Q: What does the source list for `C=C(C)C(=O)O[C@H]1[C@H]2C(=C)C(=O)O[C@@H]2/C=C(\CO)CC/C=C(/C=O)[C@@H]1O`?
A: Potency [1]: 10100 nM (active); Potency [2]: 9040 nM (active)

Q: With `OC[C@H]1O[C@@H](OCCc2ccccc2)[C@H](O[C@@H]2OC[C@](O)(CO)[C@H]2O)[C@@H](O)[C@@H]1O` as the molecule, how does the Potency [1] read?
A: Its Potency is “inactive”.

Q: And the Potency [2]?
A: The Potency was “inactive”.

Q: With `NC(=O)C1=C(O)[C@@]2(O)C(=O)C3=C(O)c4c(O)cccc4C[C@H]3C[C@H]2CC1=O` as the molecule, how does the Potency [1] read?
A: Its Potency is 3320 nM (active).

Q: What about the Potency [2] of the same molecule?
A: Its Potency is 2630 nM (active).

Q: For `Cc1cc(C)c(Nc2ccnc(Nc3ccc(C#N)cc3)n2)c(C)c1`, which Potency [1] is on record?
A: The Potency was 2310 nM (active).

Q: And the Potency [2]?
A: Its Potency is 4110 nM (active).

Q: With `C=C(C)[C@@H]1CC[C@]2(C)CC[C@]3(C)C(CCC4[C@@]5(C)CC[C@H](O)C(C)(C)C5CC[C@]43C)C12` (stereo not given in full) as the molecule, how does the Potency [1] read?
A: Its Potency is “inactive”.

Q: What about the Potency [2] of the same molecule?
A: The Potency was “inactive”.

Q: For `C=C[C@H]1[C@H](O[C@@H]2O[C@H](CO)[C@@H](O)[C@H](O)[C@H]2O)OC=C(C(=O)OC)[C@H]1CC=O`, which Potency [1] is on record?
A: The Potency was “inactive”.

Q: What about the Potency [2] of the same molecule?
A: Its Potency is “inactive”.

Q: What does the source list for `CC(C)=CC/C=C(/C)[C@H]1CC[C@]2(C)[C@@H]1[C@H](O)CC1[C@@]3(C)CC[C@H](O)C(C)(C)[C@@H]3[C@@H](O[C@@H]3O[C@H](CO)[C@@H](O)[C@H](O)[C@H]3O[C@@H]3O[C@@H](C)[C@H](O)[C@@H](O)[C@H]3O)C[C@]12C` (stereo not given in full)?
A: Potency [1]: inactive; Potency [2]: inactive

Q: Which Potency [1] does the source give for `O=C1NCCSc2c1sc1ccc(O)cc21` here?
A: The Potency was 2590 nM (active).

Q: And the Potency [2]?
A: The Potency was 2910 nM (active).

Q: For `C[C@@H]1O[C@@H](O[C@H]2[C@H](O)[C@@H](C(=O)O)O[C@@H](O[C@H]3CC[C@@]4(C)C(CC[C@]5(C)C4CC=C4C6CC(C)(C)CC[C@]6(C(=O)O)CC[C@]45C)C3(C)C)[C@@H]2O[C@@H]2O[C@H](CO)[C@@H](O)[C@H](O)[C@H]2O)[C@H](O)[C@H](O)[C@H]1O` (stereo not given in full), which viability (% of control) [1] is on record?
A: Its viability (% of control) is 72.6% [at 9.25 µM].

Q: And the viability, % of control [2]?
A: The viability, % of control was 81.7% [at 9.25 µM].

Q: For `CC1CC[C@]2(C(=O)O)CC[C@]3(C(=O)O)C(=CCC4[C@@]5(C)CC[C@H](OC6OC(C)C(O)C(OC7OC(CO)C(O)C(O)C7O)C6O)C(C)(C)C5CC[C@]43C)C2C1C` (stereo not given in full), which Potency [1] is on record?
A: Its Potency is “inactive”.

Q: What about the Potency [2] of the same molecule?
A: The Potency was “inactive”.

Q: For `CC1=C2C(=O)C=C(CO)[C@@H]2[C@H]2OC(=O)[C@H](C)[C@@H]2[C@@H](O)C1`, which Potency [1] is on record?
A: The Potency was “inactive”.

Q: And the Potency [2]?
A: The Potency was “inactive”.

Q: What does the source list for `CC1=CC(=O)C(C(C)C)=C/C1=N/OC(=O)c1ccccc1C`?
A: Potency [1]: 5170 nM (active); Potency [2]: 4610 nM (active)

Q: Which results are given for `Cc1cc(C)c(S(=O)(=O)N(Cc2ccc(-c3cccc(S(C)(=O)=O)c3)cc2)Cc2ccc(C(F)(F)F)o2)c(C)c1`?
A: Potency [1]: inactive; Potency [2]: 46.1 nM (active)

Q: Which Potency [1] does the source give for `CN1C(=O)c2ccccc2NC(=O)[C@]12O[C@@H]2c1cccc(O)c1` here?
A: The Potency was “inactive”.

Q: What about the Potency [2] of the same molecule?
A: Its Potency is “inactive”.

Q: For `NC(=O)C(O[C@@H]1O[C@H](CO[C@@H]2O[C@H](CO)[C@@H](O)[C@H](O)[C@H]2O)[C@@H](O)[C@H](O)[C@H]1O)c1ccccc1` (stereo not given in full), which Potency [1] is on record?
A: The Potency was “inactive”.

Q: And the Potency [2]?
A: The Potency was “inactive”.

Q: With `CCOC(=O)[C@H](CCc1ccccc1)CC1(C(=O)N[C@H]2CCc3ccccc3N(CC(=O)O)C2=O)CCCC1` as the molecule, how does the Potency [1] read?
A: Its Potency is 14600 nM (active).

Q: What about the Potency [2] of the same molecule?
A: The Potency was 14600 nM (active).

Q: What does the source list for `CC(C)CNC(=O)/C=C/CCCCc1ccc2c(c1)OCO2`?
A: Potency [1]: inactive; Potency [2]: inactive
